# Assay outcomes (PubChem BioAssay)
# Sampled rows, rich in hits. Any-hit rate of the full collection: about 4%.
# Rv3671c protease = Rv3671c (M. tuberculosis) protease inhibition. inhibition, % at 5.96 µM. P9WHR9. 0.048% of 320,000 active; in the data active = inhibition above about 38%;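 note: extracellular domain of Rv3671c used as enzyme; 0% = enzyme with DMSO and 100% = no enzyme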
# RecA splice inh = Mtb RecA intein splicing inhibition | AID 2221 | cell-free RecA intein splicing, fluorescence | 0.75% of 290,000 active | inhibition, % (concentration not given with the values) | P9WHJ3; in the data active = inhibition above about 30%; inconclusive = no clear call, values can overlap the other calls;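 note: 0% = vehicle wells and 100% = reference inhibitor control wells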
# Target sequence (P9WHJ3 whole entry, looked up, canonical isoform): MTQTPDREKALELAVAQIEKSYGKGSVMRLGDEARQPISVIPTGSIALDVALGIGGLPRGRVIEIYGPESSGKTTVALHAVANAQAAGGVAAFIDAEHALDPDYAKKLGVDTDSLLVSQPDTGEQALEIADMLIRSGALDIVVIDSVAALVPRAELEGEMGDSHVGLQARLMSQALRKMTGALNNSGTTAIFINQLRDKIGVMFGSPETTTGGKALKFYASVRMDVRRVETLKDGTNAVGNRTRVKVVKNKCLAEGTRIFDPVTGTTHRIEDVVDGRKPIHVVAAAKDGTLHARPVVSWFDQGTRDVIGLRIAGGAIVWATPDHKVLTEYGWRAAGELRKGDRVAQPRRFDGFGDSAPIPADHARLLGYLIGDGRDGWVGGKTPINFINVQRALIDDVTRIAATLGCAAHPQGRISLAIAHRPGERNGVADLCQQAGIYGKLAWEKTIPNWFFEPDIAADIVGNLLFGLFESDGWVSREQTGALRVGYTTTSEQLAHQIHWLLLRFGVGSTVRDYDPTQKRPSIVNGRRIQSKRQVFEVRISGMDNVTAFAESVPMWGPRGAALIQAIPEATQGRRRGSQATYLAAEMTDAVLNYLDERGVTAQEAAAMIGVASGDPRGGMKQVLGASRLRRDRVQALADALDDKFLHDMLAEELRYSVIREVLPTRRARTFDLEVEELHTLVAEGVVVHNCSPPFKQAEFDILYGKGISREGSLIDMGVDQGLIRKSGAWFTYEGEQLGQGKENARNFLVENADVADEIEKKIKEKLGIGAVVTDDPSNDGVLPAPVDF
# GDH-TPI counter = GDH-TPI coupled enzyme inhibition counter-screen. GDH-TPI coupled enzyme counterscreen, NADH absorbance. inhibition, % at 4.8 µM. 1.2% of 360,000 active; in the data active = inhibition above about 30%;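 note: 0% = DMSO wells and 100% = wells lacking the enzyme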
# FBA Mtb inh = Mtb fructose-bisphosphate aldolase inhibition | inhibition, % at 1 µM | 2.3% of 360,000 active | purified M. tuberculosis FBA, fluorescence read-out | AID 588726 | P9WQA3; in the data active = inhibition above about 27%;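 note: 0% = vehicle and 100% = reference inhibitor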
# UGM FP inh = blocks M. tuberculosis UGM enzyme; P9WIQ1; purified UGM, fluorescence polarization probe displacement; inhibition, % at 10 µM; 0.06% of 320,000 active; AID 504406; in the data active = inhibition above about 10%, passing the limit was not always enough; inconclusive = no clear call, values can overlap the other calls
# Mtb bLac sens = beta-lactam sensitization of Mtb H37Rv | M. tuberculosis H37Rv growth with meropenem, percent inhibition | inhibition, % at 25 µM | 0.27% of 330,000 active; call rule not given here;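 note: growth measured after seven days incubation then overnight dye step; 0% = bacteria only wells and 100% = bacteria with antibiotic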
# The depositor's hits bear a star; i = inactive; ? = inconclusive; nt = no result shown; + = active, no number.
SMILES,Rv3671c protease,RecA splice inh,GDH-TPI counter,FBA Mtb inh,UGM FP inh,Mtb bLac sens
N=c1c(C(=O)NCC2CCCO2)cc2c(=O)n3ccccc3nc2n1Cc1ccc(Cl)cc1 (stereo unspecified),0,i,0,+,1,4
COc1ccc(/C=C/C(=O)O/N=C(\N)c2ccccn2)cc1OC,-5,nt,45*,4,0,69
CCCCN(C)C(=O)c1cc2c(s1)-c1ccccc1S(=O)(=O)C2,6,-2,12,6,-2,-7
CCOC(=O)c1c(NC(=O)CN2C(=O)C(=O)N(CC(C)C)C2=O)sc(C)c1CC,-3,-2,9,1,1,-5
CCOC(=O)Cc1c(C)nc2c(-c3ccc(Cl)cc3)c[nH]n2c1=O,0,0,21,56*,-1,98
O=S(=O)(Nc1ccc(-c2nc3cccnc3s2)cc1)c1ccc(Cl)s1,-15,-18,37*,+,-1,0
O=C1C(=O)c2c(ccc3ccccc23)-c2ccccc21,nt,nt,-15,-1,nt,nt
CCN(c1ccc(OCC(=O)OCC(=O)Nc2ccc(F)c(F)c2F)cc1)S(=O)(=O)c1ccccc1,-2,nt,1,-2,3,-4
Nc1c(C(=O)Nc2ccccc2F)sc2nc(-c3cccnc3)ccc12,-6,-19,12,0,1,-1
O=S1(=O)[C@H]2C[C@@H]3C=C[C@@]2(CN1Cc1cccc(F)c1)O3,8,-1,13,0,0,-15
OCCN=c1cc(-c2ccccc2)oc2ccc(Cl)cc12,-1,-1,40*,2,-1,71
c1ccc(N/N=C2\CCCc3ccccc32)nc1,-8,2,32*,-4,3,55
COc1ccc(-c2nc3ccccc3nc2-c2ccccc2)cc1OC,0,-12,31*,-2,0,5
CC1(C(=O)Nc2ccc3c(c2)OCO3)Cc2c(-c3cccc(C(N)=O)c3)ccnc2O1 (stereo unspecified),nt,nt,9,-1,nt,nt
COc1ccc(/C=N/NC(=O)c2ccc(C)nc2)cc1O,3,0,33*,1,2,3
COc1ccc(-c2cn3cccnc3n2)cc1F,0,-4,12,+,1,-3
Cc1noc(C)c1C(=O)Nc1nnc(-c2ccccc2)s1,-11,-3,35*,7,0,-7
CC1(C)OC(=O)C(=NNc2ccccc2C(=O)O)C(=O)O1,7,1,49*,-4,-2,12
O=C(c1cnc2ccccc2n1)N1CCN(c2ccc(C(F)(F)F)cn2)CC1,2,2,31*,-4,0,2
CC(=O)N1CCN(C(=O)c2cc(S(=O)(=O)N3CCN(c4ccccc4)CC3)ccc2Cl)CC1,nt,nt,9,1,nt,nt
COCCCNC(=S)Nc1c(C)cc(C)cc1C,2,1,5,-1,1,-4
C=CCC[C@@H](Cc1ccc(F)cc1)C(=O)OC[C@@H](NC(=O)[C@@H](CC=C)CC(=O)N[C@H](CO)Cc1ccccc1)C(C)(C)C,-2,nt,10,1,0,1
Cc1cc(=O)oc2cc(NC(=O)c3c(Cl)cnn3C)ccc12,-4,0,26,9,-3,0
CN(CC(=O)Nc1ccccc1Cl)CC(=O)Nc1sc2c(c1C(N)=O)CCC2,6,-1,-6,1,0,1
Cc1coc2c(C)c3oc(=O)c(CCC(=O)NCCCN4CCCC4=O)c(C)c3cc12,6,nt,6,10,-2,-4
SMILES,Rv3671c protease,RecA splice inh,GDH-TPI counter,FBA Mtb inh,UGM FP inh,Mtb bLac sens
Clc1ccc(C2=CC(c3ccco3)n3ncnc3N2)cc1 (stereo unspecified),-2,-383,30,38*,-5,17
COc1ccc(/C=C/C(=O)N(c2ccccn2)C2CCCCC2)cc1OC,-6,0,83*,6,0,2
COc1ccc(CCC(=O)Nc2ccc3c(c2)OCO3)cc1OC,-1,6,-3,-1,-1,1
CCN(CC(=O)Nc1c(F)cccc1F)C(=O)c1cccnc1Sc1ccccc1,-1,2,7,6,3,-12
O=[N+]([O-])c1ccccc1C(=Nc1ccccc1)c1c(O)cc(O)cc1O,nt,nt,32*,0,nt,nt
COC(=O)Cc1c(C)c2ccc(O)c(CNCc3ccc(OC)c(OC)c3)c2oc1=O,nt,-187,24,+,2,-1
CC(C)(C)NC(=O)c1cc2c(ccc3ccccc32)oc1=O,5,-2,5,80*,2,8
COC1=C/C(=C/c2c(N)n3nc(CC(=O)N4CCCCC4)sc3nc2=O)C=CC1=O,-3,-1,34*,2,-19,4
CC(=O)NC(Cc1ccc(N(CCCl)CCCl)cc1)C(=O)O (stereo unspecified),-1,1,8,1,1,-2
COc1ccc2cc3c(N)nn(C(=O)c4ccccc4Cl)c3nc2c1,-17,0,36*,-5,1,44
O=C(N/N=C/c1ccc2c(c1)OCO2)c1ccc2c(c1)OCCO2,-8,-3,42*,3,2,4
COc1cc(/C=N/NC(=O)c2cccc(NC(=O)c3ccccc3)c2)ccc1O,16,-2,37*,-5,-1,-1
COCCCNC(=O)c1cc2cc3cc(OC)ccc3nc2o1,1,-6,9,122*,5,1
NC(N)=NC(=O)c1nc(Cl)c(N2CCCCCC2)nc1N,2,nt,14,7,0,6
COc1cc2c(cc1OC)-c1cc(N3CCCc4ccccc43)nc(=O)n1CC2,-6,3,16,1,-2,25
Cc1nn(C2CC(O)C(O)C(CO)O2)c(=O)[nH]c1=O (stereo unspecified),nt,nt,3,4,nt,nt
COCCN(C(=O)COC(=O)C1CCCCC1)c1c(N)n(Cc2ccccc2)c(=O)[nH]c1=O,nt,nt,3,0,nt,nt
O=S(=O)(NCC1CCN(c2ccc(S(=O)(=O)N3CCOCC3)cc2)CC1)c1ccc(F)cc1,5,8,3,1,-1,3
Cc1c(CC(=O)NCCCCCC(=O)O)c(=O)oc2cc3c(cc12)CCC(C)(C)O3,nt,-2,11,187*,-1,2
O=C(/C=C/c1ccc(Cl)cc1)N(c1ccccn1)C1CCCCC1,-3,3,5,-8,-3,5
COc1ccc(-c2nc3ccc(C)cn3c2NCc2ccccc2)cc1SC1CCCCC1,6,0,13,25,0,-2
COc1ccc(/C=N/NC(=O)c2cc3c(ccc4ccccc43)o2)cc1OC,nt,-5,26,7,-1,-2
Cc1ccc2nc(C)cc(Nc3ccc4c(c3)OCCO4)c2c1,8,3,33*,3,-1,8
O=C(N/N=C/c1cc([N+](=O)[O-])ccc1O)c1c[nH]c2ccccc12,9,-3,39*,-5,1,14
O=C(O)c1ccc(/C=N/Nc2ncc(C(F)(F)F)cc2Cl)cc1,1,-4,37*,-1,-2,36
